PubChem BioAssay AID590 (National Center for Advancing Translational Sciences (NCATS), 2007)
Hit rate of the full screen: of about 59,000 compounds, about 6,500 (11%) were called active. Not shown: some 15% with an inconclusive outcome. Cut-off read from the data, not from the text of the source: active = max dye-equivalent concentration above about 10 nM; inconclusive = mostly about 1.1 nM to 9.6 nM; inactive = weaker than that. Only a selection was taken, and actives are over-represented in it overall.

experiment: qHTS Assay for Spectroscopic Profiling in A350 Spectral Region; conditions: Compound autofluorescence, 340/450 nm, Alexa 350 dye-equivalents; active compounds read high

Compound | max dye-equivalent concentration
O=C(CSc1nc2cc3c(cc2c(=O)n1CCC1=CCCCC1)OCO3)NCc1ccco1 | inactive
Cc1cccc(C)c1NC(=O)CCCSc1nnc(-c2ccco2)n1-c1ccccc1 | inactive
CCOC(=O)c1cc(NC(=O)c2cccnc2)cc(C(=O)OCC)c1 | inactive
CSCC[C@H](NC(=O)NCc1cccs1)C(=O)O | inactive
COc1ccc(/C(O)=C2/C(=O)C(=O)N(CCCN(C)C)C2c2ccccc2)cc1OC (centres undefined) | inactive
CCOC(=O)C1CCN(C(=O)CSc2cc(=O)n(C)c3ccccc23)CC1 | inactive
CCOc1ccc2nc(N3CCCN(C(=O)Nc4ccccc4C)CC3)c(C#N)cc2c1 | 16 nM (active)
Cc1cc(=O)[nH]c(SCC(=O)N2c3ccccc3CC2C)n1 (centres undefined) | inactive
COc1ccc(C(=O)n2nc(-c3ccc(Cl)cc3)nc2N)cc1OC | inactive
O=S(=O)(NCCOc1cccc2cccnc12)c1ccc(F)cc1 | inactive
CCOc1ccccc1C(=O)NCCCn1ccnc1 | inactive
Cc1nc(NC(=O)CCC(=O)O)sc1C(=O)N(C)C | inactive
COc1ccc2c(CC(=O)Nc3nnc(C4CC4)s3)coc2c1 | 12 nM (active)
CCC(=O)N(Cc1cc2cc(OC)ccc2[nH]c1=O)c1ccccc1C | 170 nM (active)
CC(=O)NS(=O)(=O)c1ccccc1 | inactive
C/C(N)=C(\C#N)C(=O)NCCc1ccccn1 | 12 nM (active)
CCC(=O)Nc1ccc2c(c1)nc(CCN1CCN(C)CC1)n2C | inactive
O=C(NCc1ccco1)c1cc(-c2cccnc2)nc2ccc(Cl)cc12 | inactive
COC(=O)c1c(NC(=O)CSc2nncs2)sc2c1CCCCC2 | inactive
CCOCC(=O)Nc1sc2c(c1C(=O)OCC)CCCC2 | inactive
CCCC1C(c2ccccc2)C(C#N)(C#N)C2(C#N)CC1(N)NC2=O (centres undefined) | inactive
COC(=O)[C@@H]1[C@H]2C[C@H]3c4[nH]c5cc(OC)ccc5c4CCN3C[C@@H]2C[C@@H](OC(=O)c2cc(OC)c(OC)c(OC)c2)[C@@H]1OC | inactive

Compound | max dye-equivalent concentration
CC(C)Oc1ccc(C2NC(=O)NC2=O)cc1 (centres undefined) | inactive
COc1ccccc1Nc1nc(N)nc(CN(C)C2CCCCC2)n1 | inactive
CCOc1ccc(-c2nnn(CC(=O)N3CCN(c4ccc(OC)cc4)CC3)n2)cc1OCC | inactive
O=c1c(CCc2ccccc2)nc2cncnc2n1C1CC1 | inactive
Cc1ccc2c(c1)c1ncnc(N3CCc4ccccc4C3)c1n2C | 140 nM (active)
Cc1cc(=O)cc(C)[nH]1 | inactive
CN(C)CCCNc1c2c(c(C#N)c3nc4ccccc4n13)CCC2 | 94 nM (active)
C=CCSC1=C(C#N)C(c2cc(Br)c(O)c(OC)c2)CC(=O)N1 (centres undefined) | inactive
CCOC(=O)Nc1ccc2c(c1)N(C(=O)CN1CCN3CCCC3C1)c1ccccc1CC2 (centres undefined) | inactive
CCC(C)NC(=O)C1CCC(=O)N1Cc1ccc(C)cc1 (centres undefined) | inactive
COc1ccc(CC(=O)Nc2nc3n(n2)C(c2ccccc2)CC(=O)N3)cc1OC (centres undefined) | inactive
Cc1cc(Br)ccc1NC(=O)C1CCCO1 (centres undefined) | inactive
Cc1ccc2nc(NCCCNC(=O)c3cnccn3)c(C#N)cc2c1 | 220 nM (active)
CCN(CC)CCN1C(=O)C(=O)/C(=C(/O)c2ccc(OC)c(OC)c2)C1c1ccccn1 (centres undefined) | 42 nM (active)
Cn1c(=O)cc(SCC(=O)N2CCCC2)c2cc(Cl)ccc21 | 12 nM (active)
N#C/C(=C1\CCCN1)c1nc(-c2ccccc2)cs1 | inactive
CCOc1ccc2nc(NCCNS(=O)(=O)c3ccccc3)c(C#N)cc2c1 | 86 nM (active)
Cc1cc(NC(=O)CCC(=O)N(c2cccc(F)c2)C(C(=O)NC2CCCC2)c2ccncc2)no1 (centres undefined) | inactive
c1ccc2c(Nc3ccncc3)nc(-c3ccc4c(c3)OCO4)nc2c1 | 11 nM (active)
Cc1ccccc1CN1CCN(C(=O)c2cccc(F)c2)CC1 | inactive
COc1cc2nc(N3CCN(C(=O)[C@@H]4CCCO4)CC3)nc(N)c2cc1OC | 830 nM (active)
COc1cccc(Cn2c(=O)c(-c3ccccc3)nc3cnc(OC)nc32)c1 | inactive

Compound | max dye-equivalent concentration
CC(Sc1nc2ccccc2c(=O)n1Cc1ccco1)C(=O)c1ccccc1 (centres undefined) | inactive
CC1CCCCN1S(=O)(=O)c1ccc(C(=O)Nc2nnc(-c3cccs3)o2)cc1 (centres undefined) | inactive
COc1ccc(-n2c(SCC(=O)OC(C)C)nnc2-c2ccccn2)cc1 | inactive
C=C(Br)Cn1c(CCCC)nc2ccccc21 | inactive
Cc1cc(Cl)ccc1OCC(=O)Oc1c(Cl)c(Cl)c(Cl)c(Cl)c1Cl | inactive
Fc1ccc(Cn2nnnc2C(c2cccs2)N2CCCCCC2)cc1 (centres undefined) | inactive
COCCNC(=O)C(c1ccc(C)o1)N(Cc1cccs1)C(=O)c1snc(C(N)=O)c1N (centres undefined) | 88 nM (active)
CCN(CC)C(=O)CSc1nnc(-c2cnccn2)n1-c1ccc(C)cc1 | inactive
CCOC(=O)c1ccc(COC(=O)c2cc(=O)[nH]c3ccccc23)o1 | 40 nM (active)
O=C(Nc1ccccc1)Nc1ccccc1C(=O)NCc1ccco1 | inactive
O=C(O)/C(=C/c1c(C(=O)O)[nH]c2cc(Cl)cc(Cl)c12)c1ccccc1 | inactive
COC(=O)c1ccc(N(CC(=O)NC2CCCC2)C(=O)CNC(=O)c2ccco2)cc1 | inactive
Cc1nc2nc(COc3ccccc3)[nH]n2c(=O)c1Cc1ccccc1 | inactive
CCOC(=O)c1[nH]c2ccccc2c1N=C(C)N(CC)CC | inactive
Cc1ccccc1NC(=O)c1cc(S(=O)(=O)N2CCOCC2)cs1 | inactive
Cn1cc(-c2nc3cncnc3n(-c3ccccc3)c2=O)c2ccccc21 | inactive
COc1ccc2[nH]c(=O)c(CN(CC3CCCO3)C(=O)Nc3ccccc3)cc2c1 (centres undefined) | 100 nM (active)
O=C(Nn1cnc2ccccc2c1=O)c1ccc(F)cc1Cl | inactive
C=CCn1c(SCc2cc(C(=O)OC)c(C)o2)nnc1-c1ccncc1 | inactive
CCOC(=O)C1C(=O)C=C(c2ccc(OC)cc2)CC1c1ccco1 (centres undefined) | 11 nM (active)
CN(CCc1ccccn1)S(=O)(=O)c1ccc2c3c(cccc13)C(=O)N2 | 790 nM (active)
O=C(Oc1ccc(-c2nc(-c3ccccn3)no2)cc1)c1ccccc1 | inactive

Compound | max dye-equivalent concentration
CCCn1c(SCC(N)=O)nnc1C(C)C | inactive
CCN(Cc1ccncc1)C(=O)c1cccc(S(=O)(=O)N2CCOCC2)c1 | inactive
Cc1cc(C(=O)OCC(=O)c2c(N)n(C)c(=O)n(C)c2=O)c(C)o1 | inactive
Cc1ccc(-n2ncc3c2ncn2nc(-c4ccco4)nc32)c(C)c1 | inactive
Cc1ccc2[nH]c3c(c2c1)CN(C(=O)CN1CCN(c2ccccc2)CC1)CC3 | inactive
COc1ccc2oc(=O)c(C(=O)N3CCCc4ccccc43)cc2c1 | inactive
CCn1nnc(NC(=O)c2c(OC)cccc2OC)n1 | inactive
CCOC(=O)Cc1c(C)nc2c(C#N)c(C)nn2c1C | 11 nM (active)
S=c1c2[nH]cnc2ncn1CCSc1ncnc2nc[nH]c12 | inactive
COC(=O)c1ccccc1NC(=O)c1cncc(Br)c1 | inactive
Cc1c(C(=O)OCC(=O)N(CCC#N)c2ccccc2)oc2c1ccc1ccccc12 | 14 nM (active)
CCN1CCN(C(=O)CN(C)S(=O)(=O)c2ccc(OC)cc2)CC1 | inactive
COC(=O)N1CN(C(=O)OC)CN(C(=O)OC)C1 | inactive
COc1ccc(CNC(=O)C2CCN(S(=O)(=O)N3CCOCC3)CC2)cc1 | inactive
COc1ccc(C2OC(=O)CC2C(=O)NC(C)C)cc1 (centres undefined) | inactive
O=S(=O)(NCc1ccccn1)c1ccc(Br)s1 | inactive
CCOc1ccccc1N(CC(=O)NC1CCCCC1)C(=O)CCCC(=O)Nc1ccccn1 | inactive
CC1CCc2c(sc(NC(=O)c3ccc(Cn4cc(Br)cn4)o3)c2C(N)=O)C1 (centres undefined) | 110 nM (active)
Cc1cnc(CNc2ncncc2-c2ccccc2Cl)cn1 | inactive
COc1c(C)cccc1C(=O)Nc1cc(Cl)ccc1N1CCOCC1 | inactive
CCCCn1c(=S)[nH]c2ncccc2c1=O | inactive
COC(=O)c1ccccc1NC(=O)CN(Cc1ccccc1)S(C)(=O)=O | inactive

Compound | max dye-equivalent concentration
CC1(C)Cc2c(sc3nc4n(c(=N)c23)CCCCC4)CO1 | inactive
Nc1ccc(SCCN2C(=O)c3ccccc3C2=O)cc1 | inactive
Cc1ccsc1C(=O)OCC(=O)c1cc(C)n(CC2CCCO2)c1C (centres undefined) | inactive
N#Cc1c2c(c(N3CCN(CCO)CC3)n3c1nc1ccccc13)CCCC2 | 23 nM (active)
COc1ccc(C(=O)Nc2ccc(S(=O)(=O)Nc3onc(C)c3C)cc2)cc1OC | inactive
CC(C)c1ccc(-c2nn[nH]n2)cc1 | inactive
Cc1[nH]c2ccccc2c1C(=O)CSCC(=O)O | inactive
CN(C)c1ccc(NC(=O)c2ccncc2)c2ccccc12 | inactive
O=C(CN1C2CCC1CC(NC(=O)C1CC1)C2)NCc1ccccc1 (centres undefined) | inactive
Cc1cc(NC(=O)Cn2nc(C(F)(F)F)c3c2CCCC3)no1 | inactive
O=c1[nH]c(=O)n([C@H]2C[C@H](O)[C@H](CO)O2)cc1Br | inactive
Cc1ccc2c(NC(=O)C3CC3)cccc2n1 | inactive
COc1ccccc1-n1nnnc1S(=O)(=O)Cc1ccc(Cl)cc1 | inactive
Cc1cccc(N2CCN(S(=O)(=O)c3ccc4c(c3)c(=O)n(C)c(=O)n4C)CC2C)c1 (centres undefined) | inactive
CCOC(=O)CN(C(=O)CN1CCOCC1)c1ccc(Br)cc1 | inactive
COc1ccccc1Cn1c(=S)[nH]c2cc(C(=O)N3CCN(C)CC3)ccc2c1=O | inactive
CC(=O)N1CCC2(CC1)CCN(c1ccncc1)CC2 | inactive
COC(=O)c1ccc(CSc2nncn2C)cc1 | inactive
O=c1nc(N2CCOCC2)nc2n1CCO2 | inactive
COc1ccc(NS(=O)(=O)c2ccc(NC(=O)C(C)(C(F)(F)F)C(F)(F)F)cc2)nn1 | 23 nM (active)
COc1ccccc1Nc1ncnc2c1oc1ccccc12 | 84 nM (active)
